The whole screen tested about 69,000 compounds, of which about 8,600 (12%) showed an effect of 50% or more. The list comes from a sample in which strong results are over-represented; it also holds similar structures and randomly drawn compounds.

This experiment relates to Plasmodium berghei. The experiment can be described thus: Screen against P. berghei liver stage (PbLuc), transformed with Luciferase, at 10uM. As to conditions: tested at 10 uM. Type of experiment: functional, HepG2.
As for `CC(=O)N1CCN(CCNS(=O)(=O)c2cc(F)cc(F)c2)CC1`, the INHIBITION is listed as 26.4%. The result for `CCc1nc(CNc2nc3c(s2)c(C)nn3C)cs1` reads 63.1%. With `Cc1ncsc1CCC(=O)N(C)Cc1nc2ccccc2n1C` the figure was 14.6%. The result for `O=C(c1ccc[nH]1)N1CCCC(c2cc(C(F)(F)F)[nH]n2)C1` (centres undefined) reads 54.4%; that for `Cc1ccc(CN2CCc3[nH]nc(C(=O)N4CCNC(=O)C4)c3C2)s1`, 18.7%; that for `Cc1ccccc1-n1ncc2c(=O)n(CCN3CCCC3)cnc21`, -16.3%. `O=C(c1ccccc1)N(CC1CC1)c1cccnc1`: the INHIBITION is recorded as 39.7%. The result for `O=C(NCCc1cccs1)[C@]12COC[C@H]1CN(c1ncccn1)C2` reads 52.1%; that for `Cc1noc(C)c1CN1C[C@H](OCC2CCN(C)CC2)[C@H]2COC[C@H]21`, -12.2%. On to `COc1cc2cc(C(=O)O)n(C)c2c(OC)c1OC`, for which the INHIBITION is recorded as -9.48%.

Consider `O=C(C1CCOCC1)N1C[C@@H]2CN(Cc3ccsc3)CCO[C@@H]2C1`, for which the INHIBITION is given as 22.9%. As for `CN(C)c1ncc(I)c(C2CCCN2C)n1` (centres undefined), the INHIBITION was -54.1%. With `NC(=O)NC1CCN(Cc2ccc(Br)c(F)c2)CC1` the figure was 1.45%; with `Cc1cc(C)n(CC2CCCCN2C(=O)c2ccc3nncn3c2)n1` (centres undefined), 5.97%; with `CC(C)c1sc(Br)nc1C(=O)NCc1ccncc1`, 45.3%. As to `Cc1noc(CN2CCN(C(=O)c3ccccn3)CC2)n1`, the INHIBITION is 37.3%. With `CCc1noc(C)c1C(=O)N1CCC(c2[nH]ncc2S(C)(=O)=O)C1` (centres undefined) the figure was 35.2%; with `O=C1O[C@@H]2CN(Cc3cc4ccccc4o3)C[C@@H]2N1Cc1ccccn1`, 55%; with `Cc1cnn(CC2CCCN2Cc2nc(N)c3ccccc3n2)c1` (centres undefined), 31.2%. With `Cc1cccc(CN2CCn3cc(Cn4cccn4)nc3C2)n1` the figure was -46.9%; with `CCc1noc(C2CCCCN2C(=O)c2ccccc2)n1` (centres undefined), -45%. The result for `Cc1c(C(C)NC(=O)Nc2ccc(F)cc2F)cnn1C` (centres undefined) reads 44.3%; that for `Cc1noc(C(C)N2CCN(CC(=O)N3CCCC3)CC2)n1` (centres undefined), 8.99%. For the compound `CCOc1ncccc1NC(=O)NCC(C)O` (centres undefined), the INHIBITION amounted to -1.14%. With `CS(=O)(=O)N1CCc2ncc(CNC(=O)C3CCC3)n2CC1` the figure was -18.2%; with `COc1ccc(CS(=O)(=O)CC(=O)NCC2CC2)cc1F`, 19%; with `CC(=O)N1CCN(C(=O)NC(C)Cn2ccnc2)CC1` (centres undefined), 24.2%. The result for `Cn1cc(CN2CCOC(c3nccnc3-c3cccc(F)c3)C2)cn1` (centres undefined) reads 23%; that for `Cc1nn(C)cc1NC(=O)CN1CCC(Oc2cnccn2)CC1`, -2.09%; that for `CN(CCc1ccccn1)c1cnn(C)c(=O)c1Br`, -18.9%.

Regarding `CCC(=O)N1CCN(Cc2cc(-c3ccncc3)nn2C)CC1`, the INHIBITION is given as 19.3%. The result for `Cc1nnc(SC2CCN(c3sccc3C#N)C2=O)[nH]1` (centres undefined) reads 40.7%. With `CC(C)c1noc(CCC(=O)NCC2CC2)n1` the figure was 38.5%; with `CC(C)(C)OC(=O)N1CCC(C(=O)NCc2cc3ccccc3[nH]2)C1` (centres undefined), -8.4%. With `Cc1cc(C(=O)N2CCC3(CCC(=O)N(CC(N)=O)C3)CC2)ccc1O` the figure was -64.3%; with `CCn1cc(CN(C)S(=O)(=O)c2ccc(Cl)cc2)cn1`, -64.7%. For the compound `CCN1CC[C@@]2(C(=O)N3CCOCC3)CCN(C(=O)C(C)C)CC[C@@H]12`, the INHIBITION was found to be 14.9%. With `c1nc(CN2CCCC(Cc3ccc(NC4CCCC4)nn3)C2)c[nH]1` (centres undefined) the figure was 13.7%; with `O=C(COC1CCCC1)N1C[C@@H]2COC[C@]2(COc2cccnc2)C1`, 40.3%; with `COCCn1ccc(NCc2cc3cc(F)ccc3o2)n1`, 5.58%.

Turning to `Cc1ccnc(NCc2cccc(OCCN3CCOCC3)c2)n1`, the INHIBITION was -21.1%. The result for `COCC(C)NC(=O)CSc1ccc(F)c(Cl)c1` (centres undefined) reads 46.1%; that for `COc1ccc(OCC(=O)NS(=O)(=O)c2ccc(Br)s2)cc1`, 60.9%. The result for `c1ccc(-n2ccnc2)c(CNCC2CNc3ccnn3C2)c1` (centres undefined) reads 55.1%; that for `Cc1cc(NC(=O)CN2CCOC(CN(C)C)C2)n(C)n1` (centres undefined), 4.35%; that for `CC(C)c1sc(Cl)nc1C(=O)N1CCN(c2ccccc2)CC1`, -1.23%. The result for `CCn1nc(C)c2nc(C(C)C)nc(NCCCn3cccn3)c21` reads 50.7%. For `CCNc1ncc(C(=O)NC2CCc3ccccc3C2)cn1` (centres undefined), the INHIBITION is 80.9%.

Consider `CN(C(=O)CN1CCOC(Cn2cccn2)C1)c1nccs1` (centres undefined), for which the INHIBITION was determined as 52.1%.

For `COc1ccc2c(c1)CN(Cc1ccco1)C(=O)CCN2`, the INHIBITION came out at 17.7%.

For the compound `CCOc1ccnc(NCCc2nc(C)cc(=O)[nH]2)n1`, the INHIBITION is 23.3%. With `CCOCC1CN(c2ccncn2)Cc2cnn(CC3CC3)c21` (centres undefined) the figure was -8.19%; with `CN(C)C(CNC(=O)c1nc(N2CCCC2)ncc1Cl)c1ccco1` (centres undefined), 26%; with `O=C(c1cnccn1)N1CCCC(c2cccc(-n3ccnc3)n2)C1` (centres undefined), 50.1%.

The values above are taken from ChEMBL document CHEMBL4513216, “Probing the Open Global Health Chemical Diversity Library for Multistage-Active Starting Points for Next-Generation Antimalarials” (ACS Infect Dis, 2020).
